From PubChem BioAssay (NCATS)
Inconclusive results are not listed. Values without a mark were called inactive. Calls of active or inactive are those of the source. Calls come from the whole dose curve; as a rule, active = well fitted cell-killing curve with a large enough effect; inconclusive = small, poorly fitted or top-dose-only effect, or effect the other way; inactive = no such curve, though single readings can be large or run the other way.

test: Quantitative High-Throughput drug screen in 47 multiple myeloma cell lines against the NCATS MIPE library collection: OPM1_PLB cell viability assay (AID 1918989); settings: CellTiter-Glo, 48 h; series mostly up to 45.8 µM; viability (% of control): at the top concentration; note: nearly all actives have a fitted effect of over 40% in size;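 for viability (% of control): 100% = DMSO-only wells and 0% = media-only wells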
Method in brief: (§1)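 qHTS format: cells plated (500/well), pin-dosed with MIPE 4.0 compounds, kept 48 h at 37 °C. Readout was CellTiter-Glo luminescence, median RLU.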
Potency is the fitted concentration of half-maximal effect.

| SMILES | Potency | viability (% of control) |
| --- | --- | --- |
| CC[C@H](CC#N)OC(=O)N[C@@H](C)c1cccc(NC(=O)Nc2ccc(-c3cnco3)c(OC)c2)c1 | 13.2 µM (active) |  |
| Cc1ccccc1C(=O)c1ccc(Nc2ccc(Br)cc2N)cc1Cl | 16.6 µM (active) |  |
| CCN1CCC(n2cc(CNc3cc(Cl)c4ncc(C#N)c(Nc5ccc(F)c(Cl)c5)c4c3)nn2)CC1 | 18.7 µM (active) |  |
| O=C1CN2Cc3c(ccc(Cl)c3Cl)N=C2N1 | 13.2 µM (active) |  |
| Cc1ccc2c(c1)C(=O)[C@]1(O)CCN(c3ccccc3)C1=N2 |  | 91.4% |
| CCc1cccc(CC)c1NC(=O)N1Cc2[nH]nc(NC(=O)c3ccc(N4CCN(C)CC4)cc3)c2C1 | 0.833 µM (active) |  |
| COc1cc(N2CCN(C)CC2)ccc1Nc1nc(N)c(C(=O)c2c(Cl)cccc2Cl)s1 | 20.9 µM (active) |  |
| Nc1ncnc2c1ncn2[C@@H]1O[C@H](CO)[C@@H](O)[C@@H]1O | 20.9 µM (active) |  |
| COc1ccc(CCN(C)CCCOc2ccc(S(=O)(=O)c3[nH]c4ccccc4c3C(C)C)cc2)cc1OC | 23.5 µM (active) |  |
| CC(C)(O)CC(=O)NCCn1ccc2ncnc(Nc3ccc(Oc4cccc(C(F)(F)F)c4)c(Cl)c3)c21 | 26.4 µM (active) |  |
| CN[C@@H]1CN(c2ccc3c(=O)c(C(=O)O)cn(-c4nccs4)c3n2)C[C@@H]1OC | 14.4 µM (active) |  |
| O=[N+]([O-])c1ccc(Nc2ccccc2-c2ccccc2)c2nonc12 | 26.4 µM (active) |  |
| O=C(C=Cc1ccc(O)cc1)c1ccc(O)cc1O | 20.9 µM (active) |  |
| Cc1cc(CS(=O)(=O)c2ccccc2)cc(OCc2ccc(CN3CCC[C@H]3CO)cc2)c1 | 20.9 µM (active) |  |
| CO[C@H]1C=CO[C@@]2(C)Oc3c(C)c(O)c4c(O)c(c(C=NN5CCN(C)CC5)c(O)c4c3C2=O)NC(=O)C(C)=CC=C[C@H](C)[C@H](O)[C@@H](C)[C@@H](O)[C@@H](C)[C@H](OC(C)=O)[C@H]1C |  | 128% [at 15.3 µM] |
| COc1ccc(C=CC(=O)Nc2ccccc2C(=O)O)cc1OC |  | 89.1% |
| CNC(=O)[C@H](Cc1ccccc1)NC(=O)[C@H](CC(C)C)[C@H](CSc1cccs1)C(=O)NO |  | 96.4% |
| O=C(O)Cc1cccc(OCCCN(Cc2cccc(C(F)(F)F)c2Cl)CC(c2ccccc2)c2ccccc2)c1 | 18.7 µM (active) |  |
| FC(F)(F)c1ccc(C=Cc2nc(COc3ccc(CCCCn4ccnn4)cc3)co2)cc1 | 0.187 µM (active) |  |
| CCOC(=O)c1c(CSc2ccccc2)n(C)c2cc(Br)c(O)c(CN(C)C)c12 | 5.26 µM (active) |  |
| COc1cc([C@H]2Oc3cc([C@H]4Oc5cc(O)cc(O)c5C(=O)[C@H]4O)ccc3O[C@H]2CO)ccc1O | 14.8 µM (active) |  |
| CO[C@H]1O[C@@H]2O[C@@]3(C)CC[C@@H]4[C@@H](C)CC[C@@H]([C@H]1C)[C@@]24OO3 | 6.62 µM (active) |  |
| CC(=O)OCC(=O)[C@@]1(O)CC[C@H]2[C@@H]3CCC4=CC(=O)C=C[C@]4(C)[C@@H]3[C@@H](O)C[C@@]21C |  | 144% |
| C#C[C@]1(O)CC[C@H]2[C@H]3CCc4cc(OC)ccc4[C@H]3CC[C@@]21C | 16.6 µM (active) |  |
| NC(=O)c1noc([C@H](CCCC2CCCCC2)CC(=O)NO)n1 | 23.5 µM (active) |  |
| Oc1ccc(C=Cc2cc(O)cc(O)c2)cc1 |  | 115% |

test: Quantitative High-Throughput drug screen in 47 multiple myeloma cell lines against the NCATS MIPE library collection: SKMM1_PLB cell viability assay (AID 1919863); settings: SKMM1 myeloma viability, CellTiter-Glo ATP, 48 h; viability: hits give low values; note: nearly all actives have a fitted effect of over 35% in size
Method in brief: as §1

| SMILES | Potency | viability [%] |
| --- | --- | --- |
| CC[C@H](CC#N)OC(=O)N[C@@H](C)c1cccc(NC(=O)Nc2ccc(-c3cnco3)c(OC)c2)c1 | 1.18 µM (active) |  |
| Cc1ccccc1C(=O)c1ccc(Nc2ccc(Br)cc2N)cc1Cl | 16.6 µM (active) |  |
| CCN1CCC(n2cc(CNc3cc(Cl)c4ncc(C#N)c(Nc5ccc(F)c(Cl)c5)c4c3)nn2)CC1 | 5.9 µM (active) |  |
| COc1ccc(-c2ccc3ncc4c(c3c2)n(-c2ccc(N3CCNCC3)c(C(F)(F)F)c2)c(=O)n4C)cn1 | 0.526 µM (active) |  |
| CCc1cccc(CC)c1NC(=O)N1Cc2[nH]nc(NC(=O)c3ccc(N4CCN(C)CC4)cc3)c2C1 | 2.64 µM (active) |  |
| Nc1ncnc2c1ncn2[C@@H]1O[C@H](CO)[C@@H](O)[C@@H]1O |  | 106 |
| COc1ccc(CCN(C)CCCOc2ccc(S(=O)(=O)c3[nH]c4ccccc4c3C(C)C)cc2)cc1OC |  | 110 |
| N#Cc1ccc(Oc2ccc3c(c2)COB3O)cc1 |  | 113 |
| CC(C)(O)CC(=O)NCCn1ccc2ncnc(Nc3ccc(Oc4cccc(C(F)(F)F)c4)c(Cl)c3)c21 | 23.5 µM (active) |  |
| CN[C@@H]1CN(c2ccc3c(=O)c(C(=O)O)cn(-c4nccs4)c3n2)C[C@@H]1OC | 7.24 µM (active) |  |
| CNc1nc(Nc2ccc(C(=O)N3CCOCC3)cc2OC)ncc1Cl |  | 112 |
| COc1ccc2c(c1)CC[C@H]1[C@@H]2CC[C@]2(C)[C@@H](NCCCCCCN3C(=O)C=CC3=O)CC[C@H]12 |  | 134 |
| CNC(=O)[C@H](Cc1ccccc1)NC(=O)[C@H](CC(C)C)[C@H](CSc1cccs1)C(=O)NO |  | 98.7 |
| O=C(O)Cc1cccc(OCCCN(Cc2cccc(C(F)(F)F)c2Cl)CC(c2ccccc2)c2ccccc2)c1 | 11.8 µM (active) |  |
| Nc1ccc(-c2ccc3ncc4ccc(=O)n(-c5cccc(C(F)(F)F)c5)c4c3c2)cn1 | 0.0053 µM (active) |  |
| CCC[C@H](N[C@@H](C)C(=O)N1[C@@H]2CCCC[C@H]2C[C@H]1C(=O)O)C(=O)OCC | 18.7 µM (active) |  |
| CCOC(=O)c1c(CSc2ccccc2)n(C)c2cc(Br)c(O)c(CN(C)C)c12 | 6.62 µM (active) |  |
| COc1cc([C@H]2Oc3cc([C@H]4Oc5cc(O)cc(O)c5C(=O)[C@H]4O)ccc3O[C@H]2CO)ccc1O | 23.5 µM (active) |  |
| CC(=O)OCC(=O)[C@@]1(O)CC[C@H]2[C@@H]3CCC4=CC(=O)C=C[C@]4(C)[C@@H]3[C@@H](O)C[C@@]21C | 0.0074 µM (active) |  |
| NC(=O)c1noc([C@H](CCCC2CCCCC2)CC(=O)NO)n1 | 13.2 µM (active) |  |
